12-LOX inh: ALOX12 (human) lipoxygenase inhibition. P18054. purified 12hLO, xylenol orange hydroperoxide absorbance. hit rate 1.1% among 580,000. Potency, µM (top dose mostly 108 µM), for the others: at the top dose activity change, negative = inhibition, usual class: inhibitors; note: % is set by controls: 0 for no effect and ±100 for the full control effect
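Purified human 12hLO at 150 nM in 25 mM Hepes, 0.01% Triton X-100, pH 7.0, preincubated 15 min at room temperature with compound. Reaction started with 40 uM arachidonic acid, 30 min at room temperature. Hydroperoxide measured by Fe-xylenol orange, 573/405 nm absorbance ratio.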
GRP78 ERSR act: inducers of ER stress response in human glioma cells | U87-MG GRP78 promoter luciferase reporter, 16 h | Potency, µM, for inactives: at the top dose activation, actives largely listed as activators | hit rate 0.02% among 420,000; note: series mostly up to about 76 µM; % of control where 0% means no effect; nearly all actives have a fitted effect of over 35% in size
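ERSR induction read as luciferase luminescence (Bright-Glo, 10 min at room temperature) in stably transfected human U87-MG glioma cells exposed to compounds for 16 h, using GRP78 as sensor.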
Sfp inh: Sfp phosphopantetheinyl transferase inhibition; Q9F4F7; Biochemical Sfp PPTase activity, qHTS; Potency, µM, inactives show largest response in the series, negative = inhibition, usual class: inhibitors; hit rate 3.5% among 310,000; AID 1490;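 note: the enzyme is Sfp with the accession as filed and its product quenches rhodamine fluorescence; 0% = enzyme reaction without inhibitor and -100% = no enzyme wells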
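With Hepes-Na pH 7.6 buffer containing 10 mM MgCl2, Sfp (15 nM) modified BHQ-2-YbbR (12.5 uM) using rhodamine-CoA (5 uM). Two reads 30 minutes apart at 525/598 nm yielded each well's rate.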
VDR inh: blocks the human vitamin D receptor; VDR-SRC2-3 peptide fluorescence polarization, 2 h; Potency, µM, inactives show max response, negative = inhibition, usual class: inhibitors; AID 504847; hit rate 0.93% among 400,000; P11473; note: % is set by controls: 0 for no effect and ±100 for the full control effect
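Fluorescence polarization assay measuring small-molecule disruption of VDR binding to the coregulator peptide SRC2-3. Compounds were pin-transferred (23 nl) into the reagent mix and incubated 2 h at room temperature before reading.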
G9a block: inhibitors of human histone lysine methyltransferase G9a. G9a H3K9 monomethylation, AlphaScreen, 2 h. hit rate 8.8% among 350,000. Potency, µM (top dose mostly 102 µM), for inactives: top-dose activity, negative = inhibition, usual class: inhibitors. Q96KQ7; note: % is set by controls: 0 for no effect and ±100 for the full control effect; nearly all actives have a fitted effect of over 75% in size
Target sequence (Q96KQ7 913-1193 limits assumed): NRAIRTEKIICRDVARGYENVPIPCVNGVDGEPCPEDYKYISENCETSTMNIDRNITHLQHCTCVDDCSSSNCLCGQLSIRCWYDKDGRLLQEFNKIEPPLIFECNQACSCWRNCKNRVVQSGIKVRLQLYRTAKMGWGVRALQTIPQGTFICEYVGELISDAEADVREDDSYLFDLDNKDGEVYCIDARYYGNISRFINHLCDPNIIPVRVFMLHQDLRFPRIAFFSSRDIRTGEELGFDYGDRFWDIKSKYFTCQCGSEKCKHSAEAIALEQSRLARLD
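Step 1: enzyme (final 20 nM) with compound, 15 min RT. Step 2: substrate peptide 500 nM and SAM 20 uM, 2 h RT. Step 3: anti-H3K9me1 antibody and AlphaScreen beads, 10 min, then plate read.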
Numbers without * were called inactive; ? = inconclusive; nt = no result shown; ! = not confirmed by another sample; [ ] = another dose, or the depositor's remark. Many of the other results were omitted from the sample, so hits are more common in it than they were. Calls come from the whole dose curve; as a rule, active = well fitted curve in the direction sought with a large enough effect; inconclusive = small, poorly fitted or top-dose-only effect, or another doubt; inactive = no such curve, though single readings can be large; an effect the other way counts as inactive or inconclusive. Potency is the fitted concentration of half-maximal effect.

SMILES | 12-LOX inh | GRP78 ERSR act | Sfp inh | VDR inh | G9a block
Cc1ccc(N2C(=O)CC(Sc3nc(-c4ccccc4)c4cc(Cl)ccc4n3)C2=O)c(C)c1 (configuration not stated) | 18% | -1% | 10% | 4% | 0%[59 µM]
CCOC(=O)Cc1ccc(NC(=O)Nc2nnc(N3CCCC(C)C3)s2)cc1 (configuration not stated) | 20% | nt | nt | nt | nt
Cc1cccc(C)c1N1CCN(C(=O)N2CCOCC2)CC1 | -13% | -4% | -27% | -26% | 35µM*
O=C1NC(=NC2CCCCC2)C2(CCCN(CC3CC3)C2)N1c1cc(F)cc(F)c1 (configuration not stated) | 4%[6.33 µM] | nt | nt | nt | nt
Cc1ccc(NC(=O)c2ccc(Cn3cc(Cl)cn3)o2)c(C)c1 | 0% | nt | -5% | nt | nt
O=C1NC(=S)S/C1=C\c1ccc(SCc2ccccc2)o1 | 13µM* | 3% | ? | ? | ?
O=C1CN(C(=O)CCn2c(-c3ccccc3)cc3ccccc32)CCN1 | -16% | nt | nt | nt | nt
COc1cc(CN2CCCCCC2)cc(OC)c1O | ? | -2% | -21% | -16% | -36%[0.501 µM]
COc1cc(CN2CCN(S(=O)(=O)c3ccc(F)cc3)CC2)cc(OC)c1OC | ? | -4% | ? | 2% | 7.9µM*!
CCC1Oc2ccc(NC(=O)COc3ccccc3)cc2CN(Cc2ccccc2Cl)C1=O (configuration not stated) | -4% | nt | nt | nt | nt
Cc1cc(C(=O)COC(=O)/C=C/c2cccc(Br)c2)c(C)n1C | -10% | -1% | nt | -14% | 45µM*
C=CCOc1ccc(CNc2ccc3[nH]c(=O)[nH]c3c2)cc1OC | -2% | -3% | 5% | -13% | 45µM*
c1ccc(Cc2nnc3sc(-c4ccco4)nn23)cc1 | 50% | -7% | -5% | ? | 35µM*
COCCNC(=S)NCCCNc1nc2cc3c(cc2cc1C#N)OCO3 | -23% | -2% | 14µM* | -15% | -37%[59 µM]
CC1CCCN(c2ccc(C(=O)Nc3ccc4c(c3)OCO4)cc2[N+](=O)[O-])C1 (configuration not stated) | -5% | 0% | 10% | 6% | 22µM*
COc1cccc(-n2nc(C#N)c(Cl)cc2=O)c1 | -12% | -15% | 2% | 32µM* | 50µM*
COc1ccc(N2C(=O)CC(N3CCN(c4ccc(S(C)(=O)=O)cc4)CC3)C2=O)cc1 (configuration not stated) | 18% | -4% | 15% | -9% | 32µM*
N#Cc1nc(/C=C/c2cccs2)oc1NC1CC1 | 25µM* | nt | nt | nt | nt
CC(C)c1ccc(S(=O)(=O)Nc2ccc(N3CCOCC3)cc2)cc1 | ? | 1% | 9% | 5% | ?
CNS(=O)(=O)c1ccc2c3c(cccc13)C(=O)N2C | 8.9µM* | -2% | 23% | 0% | 40%
CC(=O)NC1=NN(C(C)=O)C2(S1)C(=O)N(C(C)C)c1ccc(C)cc12 (configuration not stated) | 22% | 0% | 0% | -4% | 50µM*
COc1ccc(CN2CCN(C(=O)c3ccco3)CC2)cc1OCc1ccccc1 | ? | 6% | -17% | 12% | 11µM*
Cc1ccc(C)c(S(=O)(=O)N2CCN(C(=O)CN3C(=O)C4CC=CCC4C3=O)CC2)c1 (configuration not stated) | -5% | -5% | nt | -14% | 50µM*
Cc1ccc(NC(=O)c2cnc(N3CCCCC3)c3ccccc23)cc1F | -43% | nt | nt | nt | nt
O=C(NN1C(=O)/C(=C/c2ccc(O)cc2)SC1=S)c1cccc(O)c1 | 27% | 1% | 27% | -18% | 45µM*
SMILES | 12-LOX inh | GRP78 ERSR act | Sfp inh | VDR inh | G9a block
COc1cccc(CNC(=O)Nc2ncc(-c3ccccc3)n2C)c1 | -4% | nt | nt | nt | nt
S=c1[nH]nc(-c2ccco2)n1C1CCCCC1 | ? | -4% | -20% | -9% | 2µM*
Cc1sc2ncnc(N3CCOCC3)c2c1-c1ccc(F)cc1 | 19% | nt | nt | nt | nt
O=C(CSc1nnc(COc2ccc(Cl)cc2)o1)Nc1ccc(N2CCOCC2)cc1 | -3% | -5% | nt | -18% | 32µM*
Cn1nc(C(=O)Nc2cc(C(F)(F)F)ccc2N2CCOCC2)c2ccccc2c1=O | 7% | nt | nt | nt | nt
O=C(OCCN1CCOCC1)c1ccc(OCCN2CCOCC2)cc1 | ? | -2% | 1% | 8% | 50µM*
Cc1cc(O)c(C(C)C)cc1N=Cc1ccccc1O | ? | -7% | 14µM* | 40µM* | 5.6µM*

Compound activity: PubChem BioAssay, National Center for Advancing Translational Sciences (NCATS)
